# Shown are actives, neighbours in structure and some others; about 6.1% of the full set was active somewhere.
# ATXN2 expr inh – reduces ATXN2 reporter expression in HEK-293 cells; Potency, µM (doses to about 57 µM), for the others: at the highest dose activity change, negative = inhibition, usual class: inhibitors; HEK-293 ATXN2-luciferase reporter, luminescence, 24 h; actives 0.72% (n = 360,000); AID 1745845; further: on the % scale 0 is the no-effect control and ±100 the full control effect; nearly all actives have a fitted effect of over 55% in size
#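 qHTS (up to 57 uM final) was run with 24 h compound exposure of reporter cells at 37 °C. Each well was multiplexed: SteadyGlo luminescence measured ATXN2-luciferase expression after a fluorogenic Gly-Phe-AFC viability readout (25 uM final).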
# RORgamma inh – inhibitors of mouse ROR gamma transcriptional activity; P51450; Potency, µM (series often up to 53.6 µM), without a hit: at the highest dose activity change, negative = inhibition, hits mostly inhibitors; Drosophila S2 Gal4-RORgamma UAS-luciferase reporter, 20 h; actives 5.4% (n = 310,000); further: on the % scale 0 is the no-effect control and ±100 the full control effect; nearly all actives have a fitted effect of over 60% in size
# Target sequence (P51450 whole entry, looked up, the tested form may be a part): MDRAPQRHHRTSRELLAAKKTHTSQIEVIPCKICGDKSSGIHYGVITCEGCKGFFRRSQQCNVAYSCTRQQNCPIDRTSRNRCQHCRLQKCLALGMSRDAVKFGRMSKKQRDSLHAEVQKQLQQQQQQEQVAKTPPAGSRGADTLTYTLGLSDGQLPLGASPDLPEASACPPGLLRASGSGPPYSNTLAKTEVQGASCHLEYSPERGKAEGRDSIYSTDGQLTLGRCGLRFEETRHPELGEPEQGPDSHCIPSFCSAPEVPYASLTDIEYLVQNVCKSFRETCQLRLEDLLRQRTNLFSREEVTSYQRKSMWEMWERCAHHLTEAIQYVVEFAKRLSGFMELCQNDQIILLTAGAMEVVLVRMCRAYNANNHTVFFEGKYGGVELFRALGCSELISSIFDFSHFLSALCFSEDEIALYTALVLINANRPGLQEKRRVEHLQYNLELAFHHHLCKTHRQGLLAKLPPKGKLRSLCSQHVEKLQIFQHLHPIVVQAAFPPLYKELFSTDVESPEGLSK
#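 A Gal4/UAS one-hybrid system in insect cells: metallothionein-promoter Gal4–ROR gamma fusion plus Photinus luciferase reporter. Copper sulfate 700 uM final, 20 hr ambient incubation, luminescent detection after 10 min with reagent.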
# VP16 counter – Gal4-VP16 reporter inhibition counter-screen; Drosophila S2 Gal4-VP16 UAS-luciferase, luminescence, 20 h; Potency, µM (highest dose often 53.6 µM), for the others: top-dose activity, negative = inhibition, most hits filed as inhibitors; actives 3.5% (n = 310,000); AID 2546;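 further: Gal4-VP16 expression switched on by copper sulfate through the metallothionein promoter; on the % scale 0 is the no-effect control and ±100 the full control effect; nearly all actives have a fitted effect of over 50% in size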
# TGFb SMAD3 inh – inhibitors of TGF-b signaling; Potency, µM (top dose mostly 46.1 µM), for inactives: top-dose activity, negative = inhibition, hits mostly inhibitors; HepG2 CAGA-GFP TGF-b/SMAD3 reporter, GFP fluorescence, 18 h; TGF-beta stimulated, 500 pg/mL final; AID 588855; actives 1.2% (n = 410,000); further: on the % scale 0 is the no-effect control and ±100 the full control effect; nearly all actives have a fitted effect of over 65% in size
#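 HEPG2 CAGA-GFP reporter cells (1000/well, DMEM with 1% FBS) received compounds, then recombinant TGF-beta at 500 pg/mL final for 18 hours at 37 degrees C. Per-cell GFP summed per well was normalised to unstimulated and stimulated DMSO controls before curve fitting.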
# HepG2 viability – kills HepG2 cells in TGF-b inhibitor counter-screen | actives 0.76% (n = 410,000) | Potency, µM (top dose mostly 46.1 µM), for the others: at the top dose activity change, negative = cytotoxicity, hits mostly cytotoxic | HepG2 CAGA-GFP viability, ATP luminescence, 18 h
#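 CellTiter-Glo luminescence gave cytotoxicity after 18 hours at 37 degrees C. The cells were HepG2 CAGA-GFP in 1% FBS DMEM, stimulated with 500 pg/mL TGF-beta after compound addition. %Activity was normalised to no-cell wells (complete cell-killing) and DMSO (no toxicity), and curves were fitted and classified.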
# S2 tox – reduces viability in counter-screen for ATXN expression inhibitors | Potency, µM (doses to about 56.7 µM), actives largely listed as cytotoxic | S2 cells (HEK-293 line with an ATXN2-luciferase reporter) viability, CellTiter-Fluor protease fluorescence, 24 h | actives 0.49% (n = 400,000); further: nearly all actives have a fitted effect of over 40% in size
# An asterisk follows results filed as active; i = inactive; ? = inconclusive; / = no result shown; [ ] = another dose, or the depositor's remark. The call rests on the fitted dose curve; in most records, active means well fitted curve in the direction sought with a large enough effect; inconclusive means small, poorly fitted or top-dose-only effect, or another doubt; inactive means no such curve, though single readings can be large; an effect the other way counts as inactive or inconclusive. Potency means the concentration at half of the fitted maximal effect.
SMILES,ATXN2 expr inh,RORgamma inh,VP16 counter,TGFb SMAD3 inh,HepG2 viability,S2 tox
C[C@@H](NC(=O)c1[nH]cnc1C(=O)Nc1ccccc1)c1ccccc1,?,/,/,14.1µM*,-25.8%,?
Cc1c(CCC(=O)O)c(=O)oc2cc3oc4c(c3cc12)CCCC4,?,?,?,-10.7%,-18.4%,i
C=C(C)Cn1c(=S)[nH]c2ccccc2c1=O,0.2%,3.98µM*,11.2µM*,-15.5%,4.7%,?
O=C1NC[C@H](Cc2ccccc2)N(C[C@@H]2CCCN2C[C@H](Cc2ccccc2)N2C[C@H](Cc3ccccc3)N(CC3CCCCC3)C(=O)C2=O)C1=O,?,/,/,17.8µM*,-55.0%,/
CCc1ccc(Nc2nc(-c3cc4cccc(OC)c4oc3=O)c(CC)s2)cc1,/,/,/,/,-9.9%,/
CCN(CC)CCNCc1ccc(-c2ccc(Cl)cc2)o1,-23.0%,7.94µM*,0.3%,-1.4%,-31.7%,i
Cc1ccccc1CNC(=O)C(=O)NCC(c1ccco1)S(=O)(=O)c1ccc(F)cc1 (centres undefined),/,/,/,0.1%,-17.9%,/
O=C(c1cccnc1)C1CCCN(Cc2ccc3c(c2)CN(C(=O)c2ccc4[nH]ccc4c2)CCO3)C1 (centres undefined),/,/,/,/,/,i
CCCn1c(-c2ccc(F)cc2)nc2c(NC3CC4CCC(C3)N4C)nc(C)nc21 (centres undefined),/,-22.9%,-8.2%,/,/,/
Cc1ccc(/C=C2/SC(=S)N(c3ccc(S(=O)(=O)Nc4nccs4)cc3)C2=O)cc1,-30.4%,5.62µM*,0.794µM*,0.0%,-3.9%,i
Cc1ccc(CNC(=O)c2cc(NS(=O)(=O)c3ccc(C)cc3)ccn2)cc1,2.3%,/,/,-31.1%,-1.5%,i
Cc1ccc(-c2n[nH]c(=S)n2/N=C/C=C/c2ccccc2[N+](=O)[O-])cc1,0.9%,4.47µM*,-24.3%,1.7%,1.3%,i
CCOc1ccc(-n2nc(CO)c(C(=O)NCc3ccc(Cl)cc3)n2)cc1,/,/,/,0.0%,-25.4%,/
C#CC(C)(CC)NC(=O)c1cc2c(n(-c3ccc(Cl)cc3)c1=O)CC(C)(C)CC2=O (centres undefined),-24.2%,/,/,9.1%,-19.0%,?
COc1cc(/C=N/Nc2nc(=O)[nH]nc2C)ccc1O,16.4%,11.2µM*,-12.6%,4.9%,-18.8%,i
COc1ccc(-c2cc3nc4n(c(=O)c3s2)CCC4)cc1,5.01µM*,?,1.58µM*,15.4%,-38.2%,i
COc1ccc(-c2cc(C(=O)NCc3ccco3)c3ccccc3n2)cc1OC,-12.4%,/,/,16.8%,0.501µM*,i
CCc1ccc(NC(=O)Cc2c(C(=O)O)c(C)cn2C)cc1,4.9%,/,/,32.1%,-26.0%,i
Nc1ccc(/C=C/C(=O)c2ccco2)cc1,16.3%,?,?,-1.3%,-15.0%,i
Cc1ccc(C(=O)N/N=C\C=C\c2ccccc2[N+](=O)[O-])cn1,1.0%,21.3%,?,-11.0%,-12.7%,i
CCN1c2ccccc2-c2nc(SCC(=O)NCc3ccccc3)ncc2S1(=O)=O,5.8%,/,/,7.4%,4.6%,i
CCSc1nc2c([nH]c3ccccc32)c(=O)n1CC,/,/,/,-2.8%,2.3%,/
Cc1cc2oc(=O)c(CC(=O)NCCCN(C)C)c(C)c2c2occ(C(C)(C)C)c12,-27.7%,0.0%,?,?,22.4µM*,22.4µM*
O=S(=O)(c1ccc(NC(=S)NC23CC4CC(CC(C4)C2)C3)cc1)N1CCCCC1,/,/,/,0.1%,-5.2%,?
COc1ccc2c(c1)n([O-])c1c([n+]2=O)CCC1,-14.1%,4.1%,5.3%,2.8%,-2.4%,?
SMILES,ATXN2 expr inh,RORgamma inh,VP16 counter,TGFb SMAD3 inh,HepG2 viability,S2 tox
COc1cccc(C(=O)NCC(c2ccc(N(C)C)cc2)N2CCCC2)c1OC (centres undefined),/,/,/,-1.9%,-15.2%,/
O=C(CCS(=O)(=O)c1nc(-c2cccs2)cc(C(F)(F)F)n1)Nc1ccc(OC(F)(F)F)cc1,-17.7%,/,/,-16.9%,-39.1%,15.8µM*
COc1ccc(/C=C2/SC(=S)N(c3ccc(S(=O)(=O)Nc4nccs4)cc3)C2=O)cc1,-20.6%,?,?,?,5.4%,i
CCn1cc(C(=O)NCc2cccc(F)c2)c(=O)c2cc(F)c(N3CCN(C(=O)c4ccco4)CC3)cc21,35.5µM*,?,?,1.3%,0.9%,?
Cc1ccc(S[C@@H](CCN2CC[C@H](NC(=O)OCc3ccccc3)CCC2=O)c2ccccc2)cc1,-20.2%,34.9%,2.6%,10µM*,-2.3%,?
Cc1ccc(NC(=O)c2nc[nH]c2C(=O)N[C@@H](C)c2ccccc2)cc1,?,1.12µM*,3.16µM*,?,-18.1%,?
Cc1cccc(NCC(=O)N/N=C\c2ccc[nH]2)c1,10.4%,8.91µM*,?,19.3%,-13.3%,i
CCOC(=O)c1noc2ncn(Cc3ccc([N+](=O)[O-])cc3)c(=O)c12,-1.9%,/,/,2.9%,-10.1%,i
Cc1ccc(-c2nc(C(Cl)Cl)c3ccccc3n2)cc1,?,?,8.91µM*,-3.6%,-13.3%,i
O=[N+]([O-])c1ccc(-c2cc3ccccc3[nH]2)cc1,/,/,/,-3.6%,-16.1%,/
S=c1[nH]nc(COc2ccccc2)n1/N=C/c1ccccc1Br,-6.0%,8.91µM*,?,4.8%,3.7%,i
O=C(COc1ccc(Cl)cc1)NNC(=O)c1ccccn1,?,10µM*,?,-18.2%,-28.5%,?
O=C(CCS(=O)(=O)c1nc(-c2ccc3c(c2)OCO3)cc(C(F)(F)F)n1)Nc1ccc(Br)cc1,/,/,/,?,-105.2%,/
COc1cc(C#Cc2c(-c3cncn3C)n(C)c3ccc(-c4ccc(OC)nc4)cc23)cc(OC)c1,28.2µM*,/,/,?,-30.1%,?
CC(=O)/C=C1/C(=O)Nc2ccccc21,?,3.55µM*,7.08µM*,?,-108.8%,?
CCOc1ccc(-c2nnc(SCC(=O)NCc3ccccc3Cl)o2)cc1,-5.2%,/,/,5.3%,6.3%,i
CN1C(=O)/C(=C\C(=O)c2cccs2)c2ccccc21,?,5.62µM*,12.6µM*,?,-19.3%,?
Cc1cc(Cl)ccc1NC(=S)NCc1ccc(Cl)cc1,-11.0%,2.82µM*,-2.1%[0.365 µM],-0.6%,2.3%,i
CC(C)=C[C@@H]1C[C@H](C)[C@H]2CC[C@H](C)c3c(O)c(O)c(C)c1c32,-1.0%,/,/,-10.2%,-41.6%,i

# Screening data from PubChem BioAssay.
